The text below walks through data of the antibiotic and cytotoxicity screens of Wong et al. (2023).

Screen size: about 39,000 compounds; about 3,300 (8.5%) were called active. The full list was thinned out, with actives kept by preference.

This test deals with HepG2. Nature of the test: cytotoxicity call (relative viability < 0.9). The settings on record: 10 µM.
Regarding `CCS(=O)(=O)Nc1ccc2c(c1)C(=O)N(C)[C@@H]1CC[C@H](CC(=O)N3CCN(C)CC3)O[C@@H]1CO2`, the cytotoxicity call was “inactive”.

In the case of `COc1cc(CN)cc(OC)c1OC`, the cytotoxicity call was “inactive”.

In the case of `Cc1noc(C)c1NC(=O)N(C)C[C@@H]1Oc2c(NS(=O)(=O)c3ccccc3)cccc2C(=O)N([C@@H](C)CO)C[C@H]1C`, the cytotoxicity call is “inactive”.

Regarding `COc1ccc(CN(C)C[C@@H]2Oc3ccc(NC(=O)Nc4ccc(C(F)(F)F)cc4)cc3C(=O)N([C@@H](C)CO)C[C@H]2C)cc1`, the cytotoxicity call is “active”.

For the compound `COc1cc(N2CCC(N(C)C)CC2)ccc1Nc1ncc(Cl)c(Nc2ccccc2P(C)(C)=O)n1`, the cytotoxicity call is “active”.

Take `COc1ccc(S(=O)(=O)N(C)C[C@H]2OCCCC[C@@H](C)Oc3ccc(NC(=O)Nc4ccc(C(F)(F)F)cc4)cc3C(=O)N([C@H](C)CO)C[C@@H]2C)cc1`: the cytotoxicity call was “inactive”.

`CCC(=O)Nc1ccc2c(c1)C(=O)N(C)C[C@@H](OC)[C@@H](C)CN(C(=O)CN1CCOCC1)[C@@H](C)CO2`: the cytotoxicity call was “inactive”.

Consider `COc1ccc(NC(=O)Nc2ccc3c(c2)C(=O)N([C@H](C)CO)C[C@H](C)[C@H](CN(C)C(=O)Nc2ccccc2)OCCCC[C@@H](C)O3)cc1`, for which the cytotoxicity call is “inactive”.

In the case of `CCC(=O)Nc1cccc([C@@H](CCc2ccc(OC)c(OC)c2)OC(=O)[C@@H]2CCCCN2C(=O)C(=O)C(C)(C)CC)c1`, the cytotoxicity call was “inactive”.

As for `O=C(O)CN(CCN(CC(=O)O)CC(=O)O)CC(=O)O.[Na+].[Na+]`, the cytotoxicity call is “inactive”.

Take `O=C(c1ccccc1)N1Cc2ccccc2[C@H]2OC(c3ccc(OCCCO)cc3)=N[C@@]2(Cc2ccccc2)C1=O`: the cytotoxicity call was “inactive”.

Take `COCC#Cc1ccc2c(c1)O[C@H](CN(C)S(=O)(=O)c1ccc(C)cc1)[C@@H](C)CN([C@@H](C)CO)S2(=O)=O`: the cytotoxicity call was “inactive”.

As to `C[C@@H]1CN([C@@H](C)CO)C(=O)c2cccc(NC(=O)Nc3ccc(C(F)(F)F)cc3)c2O[C@@H]1CN(C)Cc1ccc(C(F)(F)F)cc1`, the cytotoxicity call is “inactive”.

As for `C[C@@H]1CN([C@@H](C)CO)C(=O)c2cc(NC(=O)CCC(F)(F)F)ccc2O[C@@H](C)CCCCO[C@@H]1CN(C)C(=O)Nc1cccc2ccccc12`, the cytotoxicity call is “inactive”.

In the case of `C[C@@H]1CCCCO[C@H](CN(C)CC2CCCCC2)[C@H](C)CN([C@@H](C)CO)C(=O)c2cc(NC(=O)Nc3ccc4c(c3)OCO4)ccc2O1`, the cytotoxicity call was “active”.

Regarding `Cc1noc(C)c1NC(=O)N(C)C[C@H]1Oc2ccc(NC(=O)c3ccncc3)cc2C(=O)N([C@H](C)CO)C[C@H]1C`, the cytotoxicity call is “inactive”.

With `COCCOC(=O)N1C(=O)[C@@]2(c3cc(C#CC4=CCCCC4)ccc31)[C@H](c1ccc(OCCO)cc1)N1[C@H](c3ccccc3)[C@H](c3ccccc3)OC(=O)[C@H]1[C@@H]2C(=O)N1CCN(c2ncccn2)CC1`, the cytotoxicity call is “inactive”.

`Cc1noc(C)c1NC(=O)Nc1ccc2c(c1)C(=O)N([C@H](C)CO)C[C@H](C)[C@@H](CN(C)C(=O)Nc1ccc(C(F)(F)F)cc1)O2`: the cytotoxicity call was “inactive”.

For `C=CC[C@H](Nc1ccccc1C)c1ccc(Cl)cc1`, the cytotoxicity call is “inactive”.

In the case of `CCCN(C)C[C@@H]1OCCCC[C@H](C)Oc2ccc(NC(=O)NC3CCCCC3)cc2C(=O)N([C@@H](C)CO)C[C@@H]1C`, the cytotoxicity call is “inactive”.

On to `COc1ccc([Si](C)(C)[C@H]2[C@H](CCO)O[C@@]3(C(=O)N(Cc4cccc(N5CCCCC5=O)c4)c4ccccc43)[C@@H]2C)cc1`, for which the cytotoxicity call was “inactive”.

For the compound `C[n+]1ccn(C[C@@]2(C)[C@H](C(=O)O)N3C(=O)C[C@H]3S2(=O)=O)n1`, the cytotoxicity call is “inactive”.

Regarding `C[C@H]1CN([C@@H](C)CO)C(=O)Cc2cc(N(C)C)ccc2O[C@H]1CN(C)S(=O)(=O)c1ccc(Cl)cc1`, the cytotoxicity call is “active”.

On to `C[C@H]1CN([C@@H](C)CO)S(=O)(=O)c2ccc(-c3cncnc3)cc2O[C@H]1CN(C)C(=O)Cc1ccncc1`, for which the cytotoxicity call is “inactive”.

Regarding `COc1ccc(S(=O)(=O)N(C)C[C@H]2OCCCC[C@@H](C)Oc3ccc(NC(=O)Nc4ccc(C(F)(F)F)cc4)cc3C(=O)N([C@H](C)CO)C[C@H]2C)cc1`, the cytotoxicity call is “active”.

Regarding `O=C(O[C@H]1[C@H](O)[C@@H](CO)O[C@H](c2c(O)cc(O)c(C(=O)c3ccc(O)cc3)c2O)[C@H]1OC(=O)c1cc(O)c(O)c(O)c1)c1cc(O)c(O)c(O)c1`, the cytotoxicity call was “active”.

As for `C[C@@H]1CN([C@@H](C)CO)C(=O)c2cccc(NC(=O)NC3CCCCC3)c2O[C@@H]1CN(C)Cc1ccc(Oc2ccccc2)cc1`, the cytotoxicity call is “inactive”.

As for `Cc1ccc(S(=O)(=O)Nc2ccc3c(c2)C(=O)N([C@@H](C)CO)C[C@H](C)[C@@H](CN(C)C(=O)NC2CCCCC2)OCCCC[C@H](C)O3)cc1`, the cytotoxicity call was “active”.

As to `C[C@@H]1CN([C@H](C)CO)C(=O)CCCn2nncc2CO[C@@H]1CN(C)S(=O)(=O)c1cn(C)cn1`, the cytotoxicity call was “inactive”.

For `C[C@@H]1CCCCO[C@H](CN(C)S(=O)(=O)c2ccc(Cl)cc2)[C@@H](C)CN([C@H](C)CO)C(=O)c2cc(NC(=O)Cc3ccccc3)ccc2O1`, the cytotoxicity call was “active”.

As for `COCC#Cc1ccc2c(c1)O[C@H](CN(C)C(=O)c1ccccc1)[C@H](C)CN([C@@H](C)CO)S2(=O)=O`, the cytotoxicity call is “inactive”.

Consider `Cc1noc(C)c1NC(=O)Nc1ccc2c(c1)C(=O)N([C@H](C)CO)C[C@H](C)[C@@H](CN(C)C(=O)Nc1c(C)noc1C)OCCCC[C@H](C)O2`, for which the cytotoxicity call was “inactive”.

Consider `C[C@@H]1CN([C@H](C)CO)S(=O)(=O)c2ccc(/C=C/c3ccccc3)cc2O[C@@H]1CN(C)C(=O)CN1CCOCC1`, for which the cytotoxicity call was “inactive”.

Regarding `Cc1ccccc1[C@@H](c1ncccc1C)N(C)C(=O)C1CCN(CCOc2ccc(Cl)cc2Cl)CC1`, the cytotoxicity call is “inactive”.

For `C[C@H]1CCCCO[C@H](CN(C)Cc2ccc3c(c2)OCO3)[C@@H](C)CN([C@@H](C)CO)C(=O)c2cc(NC(=O)C3CCCCC3)ccc2O1`, the cytotoxicity call was “inactive”.

As to `COc1ccc(S(=O)(=O)N(C)C[C@H]2Oc3ccc(NS(C)(=O)=O)cc3CC(=O)N([C@@H](C)CO)C[C@@H]2C)cc1`, the cytotoxicity call is “inactive”.

On to `Cc1noc(C)c1S(=O)(=O)Nc1ccc2c(c1)C(=O)N([C@@H](C)CO)C[C@@H](C)[C@H](CN(C)S(=O)(=O)c1cn(C)cn1)OCCCC[C@@H](C)O2`, for which the cytotoxicity call is “inactive”.

For `C[C@@H]1CN([C@H](C)CO)C(=O)Cc2cc(NC(=O)C3CC3)ccc2O[C@H]1CN(C)Cc1ccc(Oc2ccccc2)cc1`, the cytotoxicity call is “inactive”.
